Measured values: PubChem BioAssay AID720518 (National Center for Advancing Translational Sciences (NCATS), 2013)
Inconclusive results are not listed. A number with no mark means an inactive call. Calls come from the whole dose curve.

assay: qHTS for Inhibitors of Cell Surface uPA Generation: Wild-type Protective Antigen (WT-PrAg) Counterscreen for Cherry-picked Compounds; details: cells, WT protective antigen toxicity counterscreen; series mostly up to 115 µM; activity (protection): at the top concentration; note: 0% is about no effect

Row | SMILES | activity (protection) [%]
1 | CCOC(=O)CN1C(=O)N[C@@H](c2ccco2)C(C(=O)OC)=C1C | -1.93
2 | COc1ccc(NC(=O)Nc2nnc(N3CCCCC3C)s2)cc1OC (configuration not stated) | -1.51
3 | Cn1c(CN2CCCC2)nc2cc(NC(=O)COc3ccccc3)ccc21 | -1.34
4 | COc1ccc(C)cc1NC(=O)CSCc1cc(=O)n2c(C)csc2n1 | 0.0603
5 | O=C(NC1CCCCC1)C(c1ccco1)N(C(=O)c1csnn1)c1cccc(Cl)c1 (configuration not stated) | 1.16
6 | Cc1[nH]c2ccccc2c1C(=O)COC(=O)c1cccc(S(=O)(=O)N2CCCCC2)c1 | 1.61
7 | CCCCn1c(C2CCCCC2)nc2cc3[nH]c(=O)c(C(C)C)nc3cc21 | -2.19
8 | CCOC(=O)Cn1c(=O)cc(C)c2cccc(C)c21 | 5.3
9 | Cc1c([N+](=O)[O-])c2ccc(O)cc2n1-c1ccccc1 | 11.1
10 | Cc1nc(SCc2nc3ccccc3[nH]2)c2oc3cc([N+](=O)[O-])ccc3c2n1 | -2.07
11 | COc1ccc(NC(=O)CCNS(=O)(=O)c2ccccc2F)cc1S(=O)(=O)N1CCOCC1 | -0.848
12 | COc1ccc(/C=C/C(=O)Nc2ccccc2Cl)cc1S(=O)(=O)N1CCOCC1 | -0.626
13 | CC(=O)Nc1nc2ccccc2[nH]1 | 0.0855
14 | CS(=O)(=O)Nc1cccc(C2=NN(S(=O)(=O)c3ccccc3)C(c3ccco3)C2)c1 (configuration not stated) | -0.967
15 | O=[N+]([O-])c1cccc(-c2noc(-c3cccs3)n2)c1 | 3.04
16 | O=C(c1ccc(F)c([N+](=O)[O-])c1)N1CC2CC(C1)c1cccc(=O)n1C2 (configuration not stated) | -1.24
17 | Cc1[nH]c2ccc(C(=O)OC(C)C(=O)NC3CCCCC3C)cc2c1C (configuration not stated) | -2.39
